Source: the supplement of paper PMC11417369
The full ranking holds about 25,000 sequences; the median of “ln(normalized median fluorescence intensity)” is about 9.7, and the highest 2% start at about 11. What follows is part of a selection rich in the highest values, with near analogues and random picks from the rest.

Tested on: PfAP2-HC AP2 domain (GST-tagged)
Assay: gcPBM binding intensity (ln(normalized median fluorescence intensity)); higher = stronger DNA binding
Procedure, shortened: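 After 1 h on an Agilent 4 × 180k array of primer-extended double-stranded 36-bp intergenic genomic probes and negative controls, bound GST-tagged P. falciparum DNA-binding domains were detected with Alexa488 anti-GST antibody and scanned at 488 nm. The domains had been expressed in E. coli, and binding took place in 1× PBS with 1% milk, 0.2 mg/ml BSA, 0.5% salmon testes DNA and 0.03% Triton X-100. Binding intensity is the highest Masliner-normalised natural-log median intensity across replicate spots of either probe orientation.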

| Sequence | gcPBM binding intensity (ln) |
| --- | --- |
| ATTTGAAATGCATGAACACACACAGCTATAAATGCA [CACACA_site8229] | 9.82 |
| TATAATAATCCACAAGCACACACACCCACATATATA [CACACA_site8343] | 11.3 |
| TGTACGTTTTTTAACACACACACAAAAAAAAAAAAA [CACACA_site6006] | 9.84 |
| AAAAAAAAAAAAAACACACACACAAAATAAACAAAC [CACACA_site2720] | 10.8 |
| AAAACAAATATATTAACACACAAACATATAAACAAA [CACACA_site6052] | 10.4 |
| TTTTACTAAATATATACACACATTATACAGATATAT [CACACA_site5765] | 9.86 |
| TGACATAAATTTAATACACACACAAAGAAAAAAAAA [CACACA_site9354] | 10.2 |
| TATAGAAGCGTTCACACACACACATACATACCCATA [CACACA_site4915] | 11.1 |
| ATTTTGTGTAGTGATGCATGTTATATATATATTTGA [TGCATGCA_site422] | 9.83 |
| AATAAATATATGTACACACACAAATATATACATATC [CACACA_site1903] | 10.2 |
| CATATAATATTTGAAACTATATATAAATATAAGGTA [TGCATGCA_negctrl_site19] | 9.52 |
| TTTTGAAGTAATACATGTACTTAAATTACTAAAAAA [XGTACX_site1955] | 9.47 |
| ATATAAATATTCCACACACACACAAAAAAAAAAAAA [CACACA_site7678] | 11 |
| ATAGACAGCGCACAAACACACAAACACAGACCCCCA [CACACA_site4409] | 10.2 |
| TTTTGTTTATGTGTGCATTATATTATATTTTTTATT [TGCATGCA_negctrl_site146] | 10.1 |
| TTAAAAAAAAAACACACACACATACCCATATATATA [CACACA_site5768] | 10.4 |
| TATATATATAAATACACACACACACCCCAAAGCGTA [CACACA_site4211] | 10.6 |
| TACACCAAAAAAAAACGTACAAAATCCCACCCAGAC [XGTACX_site4622] | 11.1 |
| ATTATCAAAAAAAAAAAAAAAAAAAAAAAAAAAAAA [CACACA_negctrl_site1118] | 8.87 |
| AAAACACGCGGACACACACACACACCCACCCATATA [CACACA_site8688] | 11.6 |
| AATGTACACCCACCCACACACAAACAAATATATATA [CACACA_site5521] | 10.3 |
| AAAAAAACATGAAACACACACAAATATTTATTTATA [CACACA_site6967] | 10.2 |
| ATATCTTATATTATCACACACACACCCACAAAACAG [CACACA_site1464] | 11.5 |
| TATCATTTGGTCTTTTACTTTTTCTGTTTTTTTTTT [CACACA_negctrl_site976] | 9.91 |

| Sequence | gcPBM binding intensity (ln) |
| --- | --- |
| ATATATACCTAAGACACACACATATAGATTTATATA [CACACA_site6498] | 10.4 |
| TACGTAGCCACACTAACACACACAAATATGCACAAT [CACACA_site8942] | 10.9 |
| AATAAATTGGTATGTTGTACAAAGTAACCATCGATT [XGTACX_site2823] | 9.75 |
| TATTTAACACCTTATACACACTTTCTTCCTTTTTTA [CACACA_site4590] | 10.1 |
| AAGATAATTACGCACACACACACACGCCCACAACTA [CACACA_site7255] | 11.4 |
| ATTAAATGATCAAGGTGTACATTAACAAGAACTATA [XGTACX_site7022] | 9.72 |
| CAATTTGGTGTACAGGTGCACATGCCTCACGATAAA [GTGCAC_site9650] | 9.61 |
| TGCAAGGAACAACACACACACACATAAATGTATATA [CACACA_site8149] | 11.4 |
| GGGGACGCGGGTGGGGGTACTCACACTATGCAAAAT [XGTACX_site7745] | 9.74 |
| TTAATACCCGGACACACACACACAAAATAAAATACA [CACACA_site4296] | 10.6 |
| AAAAAAAAAAAACACACACACAAAAAAAAATATATA [CACACA_site1105] | 11.3 |
| AATTTTTTATTAAACACACAAACATATATATATATA [CACACA_site1937] | 9.66 |
| TTATGATGGTCTTTATAAGGGCACATTAAATTCGGC [TGCATGCA_negctrl_site166] | 9.35 |
| TAATTACCATATGGTACACACATATATATCTGTATA [CACACA_site5849] | 9.96 |
| TATGTGCCAAGACACACACACATATTTATATTTATA [CACACA_site6360] | 10.2 |
| TATGAAAAAATATATACACACATAATAAAGGTATAT [CACACA_site3737] | 9.9 |
| GTAATACACAGACACACACACATACACATATTTATA [CACACA_site7313] | 10.5 |
| ATAATATATATATAAACACACAAAAAAAATTATATA [CACACA_site1534] | 9.86 |
| AAGGTAAACAGACACACACACATACAAAAAAAAAAA [CACACA_site3768] | 10.8 |
| AAAAAAAAAAAAAATACACACACATAAAAAAAAAAA [CACACA_site8555] | 10.9 |
| TATTTTTTGAAAAGTTCACACATCCAACTCGAGTTG [CACACA_site4412] | 9.62 |
| TTTTATCATATTTATTGTACACATAATATACATATC [XGTACX_site1145] | 9.99 |
| CATTTACATGCCAACATGCACTGAACAATCTTTATA [GTGCAC_site9797] | 9.68 |
| TATAGAAGCATTCACACACACACATACATACACATA [CACACA_site1466] | 10.6 |

| Sequence | gcPBM binding intensity (ln) |
| --- | --- |
| AATAAACATAAATAAAAATTATAAAATATATATATG [CACACA_negctrl_site1709] | 9.75 |
| AGAAAAAAAAAACACACACACACACCCTCAATATAA [CACACA_site39] | 10.5 |
| AAAATCTATATTAACACACACACAAAAAAAAAAAAA [CACACA_site6738] | 10.6 |
| ATTCCACTGTTTTAGTGTACTGGTCGTTTTTTTTTT [XGTACX_site1738] | 9.89 |
| GTACCTATTTCATACACACACACACCCAAACAAACA [CACACA_site976] | 10.5 |
| AGTATACATATATATACACACATATATATATATATA [CACACA_site300] | 9.8 |
| CGTAGCCACACTAACACACACAAATATACACAATCA [CACACA_site7379] | 10.7 |
| AATAAGCAGAAACACACACACAAAAAAAAAAAAAAA [CACACA_site719] | 10.1 |
| TGATCAGATAGACACACACACAAAAAAAAAAAAAAA [CACACA_site7805] | 10.1 |
| TATAATAAAATATGTACACACATACAGACATATATA [CACACA_site6693] | 9.99 |
| TTAAAAAATCACAACACACACACACGCAAAAAAAAA [CACACA_site6793] | 10.8 |
| ATTTACATAAATTGCATATATCGATGTAAATAAATA [CACACA_negctrl_site1150] | 9.5 |
| AAATATTTATAGGTTTGTACTTATAAATAAAAAAAA [XGTACX_site7360] | 9.5 |
| TCTTTATTATTCGCCACACACATATATATATATATA [CACACA_site3077] | 10.1 |
| TATAAAAAAAAAAAAAAAAAAAAAAATATATATATA [CACACA_negctrl_site817] | 9.34 |
| ACATATATATATATATATATATATATATATAGATAG [CACACA_negctrl_site783] | 9.92 |
| ATTTCGTTCTTTTATGCACACTCAACATATAAATTA [CACACA_site8322] | 9.93 |
| TTTAATCAAATTAAAAGTACAGAATTGTTCATGTAG [XGTACX_site1229] | 9.53 |
| AAAAAAAAAAAAAAAACACACATACACCCCCACCCA [CACACA_site9117] | 10.2 |
| TTTTCTTGTAAATTACGTACGAATGTGTAGAGAAAT [XGTACX_site1339] | 9.47 |
| AAATATATTTTTTTTTGTACTCAAAAAGAAAAAAAA [XGTACX_site8540] | 9.05 |
| TATACAGATGGACACACACACATAAATAAATATATA [CACACA_site4863] | 10.4 |
| AGTAACAAAAGAAAAAAATATGCAAACATATATATA [XGTACX_negctrl_site468] | 9.65 |
| GTTTCAAAATTAAACACACACAAAAAAAAAAAAAAA [CACACA_site2680] | 9.72 |

| Sequence | gcPBM binding intensity (ln) |
| --- | --- |
| TAATTAAAATTATTTATAAATTAGTATATTTCTATA [CACACA_negctrl_site663] | 9.42 |
| GTTATATAAAAATATTGTACATTCTATATAAAGTCA [XGTACX_site4418] | 9.47 |
| TTTCTTTTTCGATATACACACTGTATGTGTCTAAAA [CACACA_site6054] | 9.95 |
| GAAATATTTAGACACACACACAAACATATAAATATA [CACACA_site6980] | 11.1 |
| TATATATCAATATACACACACACATATTTATTTATA [CACACA_site6858] | 10.4 |
| ATTTATTTATGTATTTGTACGTATATATTTATGCAT [XGTACX_site5218] | 9.83 |
| ACATATATATTTATATGTACATATATTTATATATAT [XGTACX_site7469] | 9.64 |
| TTCAATTTTTTATGAACACACAAAAAAAAAAAAAAA [CACACA_site2533] | 9.23 |
| AACAAAAAAACAAACACACACACACGCATATTTATA [CACACA_site7680] | 11.2 |
| AACACAGATAAATTAACACACACACCCATATATATA [CACACA_site9310] | 11.2 |
| TAATTTTTATTCAGTTCACACACGCTTTAATATTAT [CACACA_site9147] | 9.94 |
| AAAAAAAAAAAAAAGACACACATATATATATATATA [CACACA_site633] | 9.63 |
| TTTTTTAAAGCCTGTTCATCATCCTTACCTATCAAC [GTGCAC_negctrl_site452] | 9.49 |
| AATTAACAAAAACACACACACACACCCACAAAAAAA [CACACA_site517] | 11.4 |
| TGTACAAATATGTACACACACACATATTTATTTATA [CACACA_site6419] | 10.2 |
| AATATATATAAATAAACACACACAAATATAATAAAA [CACACA_site9176] | 10.8 |
| AACATATAAAAATATGCACACACAGGAATACAAACA [CACACA_site8127] | 11.2 |
| TTGTATATATTTATATGTACATATATTACTTTTGCT [XGTACX_site2449] | 9.83 |
| AAAATCACAAGACACACACACACAAAAAAAAAAAAA [CACACA_site6791] | 11.5 |
| AAAATACACAACATATATATATATATATATATATAT [XGTACX_negctrl_site21] | 9.62 |
| CAAAACATTTTATCTACACACATATATAAATAAATA [CACACA_site3220] | 9.77 |
